# FUS suppressor = rescues growth of FUS-expressing yeast. S. cerevisiae FUS-expressing, growth rescue, OD600, 24 h. AID 1347120. Potency, µM (top dose mostly 76.6 µM), hits mostly activators. actives 0.24% (n = 390,000);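 also: plate controls were DMSO vehicle for no effect and reference control for full effect; nearly all actives have a fitted effect of over 55% in size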
#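 Toxicity suppression screen in FUS-yeast. Cells induced with 2% galactose, starting OD 0.005, treated 24hr at 30C with compounds at multiple final concentrations; growth by OD600.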
# aSyn yeast inh = inhibitors of alpha-synuclein toxicity in yeast. Yeast expressing alpha-synuclein, growth rescue, BacTiter-Glo, 24 h. Potency, µM (top dose mostly 46.1 µM), for the others: at the highest dose growth rescue (activation), actives largely listed as activators. actives 0.14% (n = 370,000); also: % of control where 0% means no effect; nearly all actives have a fitted effect of over 65% in size
#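 Galactose-induced alpha-syn yeast (OD600=0.02, raffinose-pregrown) + pinned cpd, 24 hr, 30 deg C; growth by BacTiter-Glo luminescence. Growth restoration scores as activation.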
# TDP-43 yeast inh = inhibitors of TDP-43 toxicity in yeast; Potency, µM (highest dose often 46.1 µM), for inactives: at the highest dose growth rescue (activation), most hits filed as activators; actives 1.8% (n = 410,000); TDP-43 expressing yeast growth rescue, BacTiter-Glo, 24 h; AID 652104; also: % of control where 0% means no effect; nearly all actives have a fitted effect of over 50% in size
#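 Cell-based yeast growth screen: TDP-43 expression induced in galactose, inoculum OD600=0.02 after raffinose pregrowth to mid-log. Read-out BacTiter-Glo luminescence at 24 hr, 30 deg C; inhibition of toxicity seen as signal increase.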
# Abeta rescue = A-beta toxicity reversal in yeast; actives 0.063% (n = 410,000); yeast expressing A-beta42, growth rescue, OD600, 48 h; response scale: 0% DMSO, 100% iron-clioquinol control; AID 1347071; Potency, µM (doses to about 46.1 µM), actives largely listed as activators; also: nearly all actives have a fitted effect of over 55% in size
#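 Yeast growth medium received pinned compounds, then yeast cells expressing toxic A-beta were added; plates incubated at 30 C for 48 hr. Growth read as absorbance at 600 nm, normalized to DMSO and equimolar FeCl3 plus clioquinol controls.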
# An asterisk follows results filed as active; i = inactive; ? = inconclusive; nt = no result given; [ ] = remark or other dose. Only some compounds are listed: those with a hit (about 2.1% of all), similar ones and a draw of the others. Calls follow the shape of the dose curve; as a rule, active = well fitted curve in the direction sought with a large enough effect; inconclusive = small, poorly fitted or top-dose-only effect, or another doubt; inactive = no such curve, though single readings can be large; an effect the other way counts as inactive or inconclusive. Potency is read from the fitted curve at half-maximal effect.
SMILES,FUS suppressor,aSyn yeast inh,TDP-43 yeast inh,Abeta rescue
COC(=O)C1CCN(C(=O)c2cc(-c3ccc(Cl)s3)nc3ccccc23)CC1,?,?,35µM*,i
CC1CCCC(C)N1CCCNC(=O)c1nn(C)c2c1CSc1ccccc1-2 (centres undefined),i,6%,2%,i
CC(=O)c1c(C)[nH]c(C(=O)OCc2cccc(Cl)c2)c1C,i,-9%,16µM*,i
CC(=O)c1c2c3c(c(Br)ccc3n(C)c1=O)C(=O)c1ccccc1-2,i,0%,-22%,i
O=S(=O)(NCCc1csc2nc(-c3ccccc3)nn12)c1cc(F)ccc1F,i,nt,22µM*,?
COC(=O)N1CCC[C@H]1c1cccc2[nH]cc(C)c12,i,nt,nt,nt
O=C(CSc1nnc(-c2ccco2)n1-c1ccc(Cl)cc1)Nc1ccc(S(=O)(=O)Nc2nccs2)cc1,25µM*,nt,nt,nt
CN(C(=O)c1ccc(NC(=O)Cc2cccc(NC(=O)C3CCCN(C(=O)C4CC4)C3)c2)cc1)C1CC1 (centres undefined),i,-2%,17%,i
Cc1nc([N+](=O)[O-])cn1CC(O)c1ccc2c(c1)OCO2 (centres undefined),nt,-3%,nt,nt
CCn1cc(C(=O)NCCc2ccccc2C)c(=O)c2ccc(C)nc21,i,0%,0%,i
CCCCN1CC(=O)N2[C@H]3c4ccccc4OC[C@@H]3[C@H](C(=O)OCC)[C@]2(C)C1=O,i,-8%,9%,i
O=C(Cn1c(=O)n(-c2ccc(F)cc2)c(=O)c2sc3ccccc3c21)N1CCCC1,i,nt,2%,i
COC(=O)C1=C(C)NC(=O)CC1c1cccc(OC)c1OC (centres undefined),i,1%,-25%,i
CCOC(=O)Cc1csc(NC(=O)COc2ccc3c(c2)CCC3)n1,i,-24%,16µM*,?
CCOc1ccc(-n2c(SCC(=O)Nc3ccc(S(=O)(=O)Nc4cc(C)nc(C)n4)cc3)nnc2-c2ccncc2)cc1,i,nt,nt,nt
O=C(CSc1ccc2c(c1)OCCO2)NCCc1ccc(Cl)cc1Cl,nt,?,11µM*,i
O=C(CC1S/C(=N\S(=O)(=O)c2ccccc2)N(c2ccccc2)C1=O)Nc1ccc(F)cc1 (centres undefined),18µM*,8%,-3%,i
CCc1ccc(CNC(=O)CN2CCSc3ccccc32)cc1,i,11%,25µM*,?
CN(C1=C(NC(=O)c2ccc(Cl)cc2)C(=O)c2ccccc2C1=O)c1ccccc1,nt,-5%,35µM*,i
Cc1ccc(S(=O)(=O)N2C[C@H]3[C@H]4C(=O)N(Cc5ccccc5)C(=O)[C@H]4CC(=O)[C@H]3[C@@H]2c2ccccc2F)cc1,18µM*,2%,23%,i
COc1ccc(-c2cc(C(F)(F)F)nc(SCC(=O)N3CCCCC3)n2)cc1OC,i,nt,13%,i
O=C(O)c1ccc(Cn2cnc3scc(-c4ccccc4)c3c2=O)cc1,i,14%,?,i
COc1ccc(C2=CC(c3c(C)nn(-c4ccccc4)c3Cl)n3nnnc3N2)cc1OC (centres undefined),?,15%,21%,i
COc1ccc([N+](=O)[O-])cc1NC(=O)C(C)OC(=O)C1CCCC1 (centres undefined),i,-3%,27%,i
COC(=O)c1ccc(CNC(=O)C23CC4CC(CC(C4)C2)C3)cc1,i,9%,-5%,i
SMILES,FUS suppressor,aSyn yeast inh,TDP-43 yeast inh,Abeta rescue
CCc1ccc(CNC(=O)c2c(C)oc3ncn(CC(C)C)c(=O)c23)cc1,i,nt,25µM*,i
COc1ccc(N(C(=O)c2snc(C(N)=O)c2N)C(C(=O)NCc2ccccc2)c2ccc(O)cc2)cc1OC (centres undefined),?,0%,-3%,i
COc1cccc(C(=O)Nc2cccc(-c3cn4ccsc4n3)c2)c1OC,i,nt,13µM*,i
Cc1ccc(S(=O)(=O)N(CCc2ccccc2)CC(=O)N2CCOCC2)cc1,i,nt,nt,nt
COc1cc(/C=C/C(=O)Nc2cc(C(F)(F)F)ccc2Cl)cc(OC)c1OC,i,0%,22µM*,i
CCc1ccc(CNC(=O)CN2C(=O)C3CCCCN3c3ccc(C(=O)N4CCCC4)cc32)cc1 (centres undefined),i,nt,24%[9.22 µM],i
COc1ccc2nc(N3CCCC(C(=O)NCCCN4C(C)CCCC4C)C3)sc2c1 (centres undefined),i,-2%,-8%,i
CCc1ccc(NC2CC(=O)N(CCc3ccc(OC)c(OC)c3)C2=O)cc1 (centres undefined),i,-6%,18µM*,i
COC(=O)c1ccc(-n2c(C)cc(C(=O)CSc3ccc(NC(C)=O)cc3)c2C)cc1,nt,-1%,0%,i
COc1ccc(CNC(=O)c2cccc3c(-c4cccnc4)coc23)cc1OC,i,15%,23%,i
COc1ccc(OC)c(-c2cc(C(=O)N3CCc4ccccc4C3)no2)c1,i,22%,9%,i
CCCCNC(=O)C1(C)CCN1C(=O)c1ccc2sccc2c1 (centres undefined),i,0%,29%,i
CCCn1cc(S(=O)(=O)c2ccccc2)c(=O)c2cc(F)c(N3CCCCCC3)cc21,i,nt,0%,i
Cc1ccccc1OC(=O)CSc1nnc(-c2cccs2)o1,i,nt,23%,i
O=C(CCl)N1CCN(S(=O)(=O)Cc2ccccc2)CC1,i,-3%,-19%,i
O=C(c1ccc(F)cc1F)N1CCN(c2ccccn2)CC1,i,-1%,2%,i
O=C(Cn1nnc(-c2ccc(N3CCOCC3)cc2)n1)c1cccc(F)c1,i,nt,nt,nt
Cc1ccc(C)c(CN2C(=O)NC3(CCCCCC3)C2=O)c1,i,0%,22µM*,?
COc1ccc(C(=O)Nc2ccc(Nc3ccccc3)cc2)cc1[N+](=O)[O-],i,?,?,i
COc1ccccc1N1CCN(C(=O)c2cc(C3CC3)on2)CC1,i,1%,13µM*,i
COc1ccc(C)c2sc(N3CCN(C(=O)c4ccco4)CC3)nc12,i,nt,22µM*,i
CCOC(=O)C(=CNNc1ccccc1)C(=O)OCC,i,?,13µM*,i
CC(Sc1nnc(NC2CCCCC2)s1)C(=O)Nc1ccc2c(c1)C(=O)c1ccccc1C2=O (centres undefined),?,2%,35µM*,i
Cc1cc(C(=O)CSc2nnc(-c3ccncc3)n2-c2ccccc2)c(C)n1C,32µM*,-9%,-6%,i
COC(=O)c1cc(NC(=O)CC2C(=O)OCCN2Cc2ccccc2)cc(C(=O)OC)c1 (centres undefined),i,nt,?,i
O=C(/C(=N/N=C/c1ccc(O)c(O)c1O)c1ccccc1)c1ccccc1,nt,16µM*,-92%,i
COc1ccccc1CNC(=O)C1CCCN(c2nnc(-n3c(C)ccc3C)s2)C1 (centres undefined),i,nt,3%,i

# Screens (PubChem)
